# Compounds with a hit are over-represented: about 12% of the library has one in this group of screens.
# HP1b chromo inh = HP1-beta chromodomain-methylated histone interaction inhibition; P83916; AlphaScreen HP1-beta / biotin-H3K9me3 peptide binding; Potency, µM (top dose mostly 114 µM), most hits filed as inhibitors; 390,000 tested, 0.56% active; AID 540317; also: nearly all actives have a fitted effect of over 70% in size
#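 HP1-beta protein (50 nM final) preincubated 30 min at room temperature with biotinylated H3(1-18)K9me3 peptide (50 nM) in PBS pH 7.4, 0.01% Tween-20, then compound added for 30 min. AlphaScreen streptavidin donor/nickel chelate acceptor beads (10 ug/mL final), 30 min dark, luminescence read.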
# BAZ2B inh = inhibitors of human BAZ2B bromodomain. Potency, µM (series often up to 114 µM), actives largely listed as inhibitors. AlphaScreen BAZ2B-H3K14Ac peptide displacement. 360,000 tested, 4.4% active; also: nearly all actives have a fitted effect of over 60% in size
#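 AlphaScreen displacement of biotin-H3(5-23)K14Ac peptide (50 nM final) from BAZ2B (50 nM final) in PBS pH 7.4, 0.01% Tween-20; complex preformed 30 min RT, then compounds (top 110 uM) 30 min RT, beads 20 min dark.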
# PLK1 PBD block = PLK1 (human) polo-box domain binding inhibition; Potency, µM, most hits filed as inhibitors; P53350; 360,000 tested, 2.8% active; Plk1 PBD binding of FITC phosphopeptide, fluorescence polarization; AID 720504; also: series mostly up to about 57 µM; nearly all actives have a fitted effect of over 65% in size
# PI5P4Ka inh = inhibitors of human PI5P4K alpha. P48426. PI5P4Kalpha enzyme, ADP-Glo luminescence, 60 min; hits give low values. max response, %. 330,000 tested, 1.2% active; active = max response of -50% or lower; inconclusive = between -30% and -50%; inactive = -30% or higher; also: value at the top dose of about 77 µM
# Target sequence (P48426 whole entry, looked up): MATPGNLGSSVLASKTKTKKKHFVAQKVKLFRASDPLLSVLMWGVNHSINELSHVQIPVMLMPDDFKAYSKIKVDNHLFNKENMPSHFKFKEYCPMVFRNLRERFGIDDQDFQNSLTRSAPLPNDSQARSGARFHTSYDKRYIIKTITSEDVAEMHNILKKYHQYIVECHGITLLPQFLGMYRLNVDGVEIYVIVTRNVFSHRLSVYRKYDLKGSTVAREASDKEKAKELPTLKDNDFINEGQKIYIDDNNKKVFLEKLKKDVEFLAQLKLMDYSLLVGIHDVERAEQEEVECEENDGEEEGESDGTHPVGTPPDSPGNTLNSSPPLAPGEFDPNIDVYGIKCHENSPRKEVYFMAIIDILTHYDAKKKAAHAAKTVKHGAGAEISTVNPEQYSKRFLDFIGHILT
#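 Human PI5P4Kalpha with substrate in 0.038 M HEPES pH 7.4, 0.28 mM EGTA, 0.1% CHAPS, 5% DMSO; reaction started with 5 microM ATP (final), 60 min at room temperature. ADP formed read by ADP-Glo luminescence.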
# JMJD2A Tudor inh = inhibitors of human JMJD2A Tudor domain; O75164; AlphaScreen JMJD2A-Tudor / H3K4me3 peptide binding; Potency, µM (top dose mostly 114 µM), actives largely listed as inhibitors; 390,000 tested, 4.4% active; also: nearly all actives have a fitted effect of over 50% in size
# G9a block = blocks human histone lysine methyltransferase G9a | Q96KQ7 | G9a H3K9 monomethylation, AlphaScreen, 2 h | Potency, µM (highest dose often 102 µM), usual class: inhibitors | 350,000 tested, 8.8% active | AID 504332; also: nearly all actives have a fitted effect of over 75% in size
# Target sequence (Q96KQ7 913-1193 limits assumed): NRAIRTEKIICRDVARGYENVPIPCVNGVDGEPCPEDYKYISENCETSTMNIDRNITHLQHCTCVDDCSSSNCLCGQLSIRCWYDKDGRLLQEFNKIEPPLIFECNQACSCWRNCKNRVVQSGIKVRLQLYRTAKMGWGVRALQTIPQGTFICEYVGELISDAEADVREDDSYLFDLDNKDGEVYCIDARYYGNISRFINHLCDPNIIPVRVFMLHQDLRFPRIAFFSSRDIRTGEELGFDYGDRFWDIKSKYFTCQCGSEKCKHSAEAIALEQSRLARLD
#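 Compounds were preincubated with 20 nM G9a for 15 min, after which biotinylated H3K9 peptide (500 nM) and SAM (20 uM) started a 2 h room-temperature reaction. Monomethylated product was quantified by antibody-based AlphaScreen chemiluminescence.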
# Hits are given with their value; - = inactive; ? = inconclusive; . = not tested or not shown; ! = a repeat was not active; [ ] = dose if it differs, or a comment. Unless noted, calls follow the shape of the dose curve; as a rule, active = well fitted curve in the direction sought with a large enough effect; inconclusive = small, poorly fitted or top-dose-only effect, or another doubt; inactive = no such curve, though single readings can be large; an effect the other way counts as inactive or inconclusive.
SMILES,HP1b chromo inh,BAZ2B inh,PLK1 PBD block,PI5P4Ka inh,JMJD2A Tudor inh,G9a block
Cc1ccc2scc(N3CCN(C)CC3)c(=O)c2c1,-,-,.,.,-,-
C[C@@]12CCC(=O)C[C@@H]1CC[C@@H]1[C@@H]2CC[C@]2(C)C(=O)CC[C@@H]12,.,.,.,.,.,-[2.33 µM]
Fc1ccc(C(OCCN2CCN(C/C=C/c3ccccc3)CC2)c2ccc(F)cc2)cc1,.,.,.,.,.,11µM
CP(=O)(O)C1=CCNCC1,.,.,.,.,.,-
CCCCC(CC)CNCC(O)c1ccccc1 (stereo unspecified),-,.,-,-,7.1µM,25µM
CN1C(=O)/C(=C\c2ccc(Br)s2)C(=O)NC1=S,-,?,1.2µM,-77,20µM,7.1µM
CC(C)(C)C1(CCO)C(=O)NC(=S)NC1=O,-,.,-,-,-,.
Cc1cccc(CNCCc2c[nH]c3ccccc23)c1,-,39.8µM,-,-,?,.
COc1ccc(N2C(=O)NC(=O)/C(=C\c3ccccc3[N+](=O)[O-])C2=O)cc1,-,-,12µM,-,-,8.9µM
OCC(O)Cc1ccc2c(c1)OCO2 (stereo unspecified),.,.,.,.,.,-[2.33 µM]
O=C(NC1(C(F)(F)F)Oc2ccc(Cl)cc2O1)N1CCC2(CC1)OCCO2 (stereo unspecified),-,79µM,-,-,32µM,?
COc1ccccc1CN1CCN(Cc2ccc(Cl)cc2)CC1,?,17.8µM,-,-,39.8µM,3.55µM
CCOc1ccccc1CN1CCN(S(=O)(=O)CC)CC1,?,50.1µM,-,.,5.62µM,12.6µM
COc1ccc2nc(NC(=O)CCNS(=O)(=O)c3ccc4c(c3)oc(=O)n4C)sc2c1,-,?,-,-,-,-[12.7 µM]
C[C@@H](COc1ccccc1)N(CCCl)Cc1ccccc1,.,.,.,.,.,-[21.5 µM]
C=C1C([C@@H](O)C[C@H](C)C2O[C@@]3(CCCCO3)CC[C@H]2C)OC2CC[C@@]3(CC[C@@H](/C=C/[C@@H](C)C4CC(C)=C[C@]5(O4)O[C@H](C[C@@](C)(O)C(=O)O)CCC5O)O3)OC2[C@@H]1O (stereo partly specified),.,.,.,.,.,-
COc1ccc(CN2CCN(c3ccccc3)CC2)c(C)c1C,?,50.1µM,-,-,3.98µM,11.2µM
N#CC(C#N)=NNc1ccc(OC(F)(F)F)cc1,.,.,.,.,.,10µM
CCOP(=O)(Cc1cc(C(C)=O)c(C)o1)OCC,-,-,?,-,-,8.9µM
O=c1[nH]c(=O)n(CCC2=CCCCC2)c(O)c1C=NC1CCN(Cc2ccccc2)CC1,-,-,-,-,-,-
CCOC(=O)N(c1ccccc1)P1(=S)OCCO1,-,-,12µM,-,-,?
Cc1cccc(C(=O)Nc2ccc3c(c2)CC2(C(=O)N(C)C(=O)N(C)C2=O)C2CCCN32)c1 (stereo unspecified),-,-,-,-,-,28.2µM
COCCNP(=O)(c1ccccc1)c1nc2ccccc2s1 (stereo unspecified),.,-,.,.,.,-[12.7 µM]
CCCNc1nc(-c2cc(C(=O)Nc3ccccc3)on2)cc(C(C)C)n1,-,.,-,-,-,.
O=C1NC(=O)N(C2CCCCC2)C(=O)C1C1c2ccccc2C(=O)N1Cc1ccccc1 (stereo unspecified),-,-,-,-,-,56µM
SMILES,HP1b chromo inh,BAZ2B inh,PLK1 PBD block,PI5P4Ka inh,JMJD2A Tudor inh,G9a block
C[C@]12N[C@@H](Cc3ccccc31)c1ccccc12,.,.,.,.,.,-[21.5 µM]
CCN1CCN(Cc2nc3ccc([N+](=O)[O-])cc3c(=O)n2-c2ccccc2F)CC1,-,-,-,-,-,?
COc1ccc(C(c2nnnn2-c2c(C)cccc2C)N2CCC3(CC2)C(=O)NCN3c2ccccc2)cc1 (stereo unspecified),.,.,-,-,.,.
COc1cc(C2SCC(=O)Nc3c2c(C)nn3-c2ccccc2)cc(OC)c1OC (stereo unspecified),-,-,-,.,-,-
O=C1NC(=O)C(=Cc2coc3ccccc3c2=O)C(=O)N1,-,.,10.6µM,-76.7,-,35.5µM
CCC(=NCCN1CCOCC1)c1c(O)n(-c2ccccc2C)c(=O)[nH]c1=O,-,-,-,-,-,28µM
O=P(O)(O)C(Cl)(Cl)P(=O)(O)O,.,.,.,.,.,-[12.7 µM]
O=C(Oc1ccccc1)N1CCC2(CC1)CN(Cc1ccncc1)C2,.,.,.,.,.,-[12.7 µM]
O=c1c(/C=N/N2CCOCC2)c(O)n(-c2ccccc2)c(=S)n1-c1ccccc1,-,?,-,-,-,50.1µM
Cc1cccc(Cn2cccc(C(=O)Nc3cc(C)on3)c2=O)c1,-,-,.,.,-,-
COc1ccccc1-c1nn2c(=O)cc(CN3CCN(C(=O)COc4ccccc4Cl)CC3)nc2s1,-,-,.,.,-,-
N#CC1c2ccccc2-n2nncc2CN1C(=O)c1ccccc1F (stereo unspecified),.,.,-,-,.,.
N/C(=N\N=C/c1ccc(-c2ccc(O)c(C(=O)O)c2)o1)N[N+](=O)[O-],16µM,25µM,11µM,.,11µM,25µM
N#Cc1cccc(NC(=O)CSc2nc3c(cc2C#N)N2CCC3CC2)c1,-,-,.,.,-,-
CSc1ccc(CN2CCN(c3ccccc3C)CC2)cc1,-,?,-,-,4.47µM,12.6µM
CC(C)(Cl)[N+](=O)[O-],-,-,-,-,-,-[0.501 µM]
CNCCc1c[nH]c2ccccc12,-,-,-,-,-,28.2µM
O=C(CCc1nc(C2=CCN(Cc3cccc(Cl)c3)CC2)no1)Nc1ccccc1F,-,-,.,.,-,-
CCC(=O)O[C@@](Cc1ccccc1)(c1ccccc1)[C@@H](C)CN(C)C,.,.,.,.,.,-[21.5 µM]
C[C@H]1CN(C2CCC(C#N)(c3ccc(F)cc3)CC2)CC[C@@]1(C(=O)O)c1ccccc1 (stereo partly specified),.,.,.,.,.,-[21.5 µM]
O=c1[nH]sc2cc(F)ccc12,?,45µM,3.8µM,-82,22µM,1.6µM
CCC(=NCCCN1CCOCC1)c1c(O)n(Cc2ccccc2)c(=O)[nH]c1=O,-,-,-,.,-,13µM
COc1ccc(C(=O)c2c(C)n(CCN3CCOCC3)c3ccccc23)cc1,.,.,.,.,.,-[12.7 µM]
O=[N+]([O-])C(Br)(CO)CO,.,.,.,.,.,1.8µM
CCCCn1c(O)c(C(C)=NCCN2CCOCC2)c(=O)[nH]c1=O,-,-,-,.,-,22µM
O=C1NC(=O)N(Cc2ccco2)C(=O)/C1=C/c1cccn1CCOc1ccccc1Cl,-,44.7µM,?,-52.2,-,?
CCCCC(=O)C1C(=O)NC(=O)NC1=O,-,-,-,-,56µM,-
Cc1ccc(S(=O)(=O)Nc2ccc3c(c2)CC(=O)N([C@H](C)CO)C[C@@H](C)[C@H](CN(C)S(=O)(=O)c2ccccc2)O3)cc1,-,.,21µM,-,?,.
CC[C@H](C)[C@H](NC(=O)[C@H](CCCN=C(N)N)NC(=O)[C@H](CCCN=C(N)N)NC(=O)[C@H](CC(C)C)NC(=O)[C@H](Cc1ccccc1)NC(=O)CNC(=O)CNC(=O)[C@@H](N)Cc1ccc(O)cc1)C(=O)N[C@@H](CCCN=C(N)N)C(=O)N1CCC[C@H]1C(=O)N[C@@H](CCCCN)C(=O)N[C@@H](CC(C)C)C(=O)N[C@@H](CCCCN)C(=O)O,.,.,.,.,.,-
CCCC1=Nc2cc(C(=O)NC3CCC(C)CC3)ccc2Sc2ccccc21 (stereo unspecified),-,-,.,.,-,-
